Test results from PubChem BioAssay (NCI).
Several values for one entry are separate records, joined by “and”; a condition that tells them apart may be missing. Equal entries are not always repeated. This is part of a sample that, as a whole, favours compounds with a hit. Of some 83,000 tested, about 20% had one in any assay.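 Testing used 96-well plates and a 48-hour single-concentration exposure. Example: -40 means 40% of the starting cells died.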 Values without a mark were called inactive. Activity calls are given as the source filed them. How the source made its calls: active means growth percent below 10; inactive means the rest.

Tested on: MDA-MB-468 breast
Experiment: NCI-60 one-dose screen, 48 h (100 = growth as untreated, 0 = no growth, -100 = all killed)
Conditions: 10 µM unless noted

| Compound | growth |
| --- | --- |
| CCCCN1C=CCN(CCCC)C1 | -1.66% (active) |
| CN(C)c1ccc(N=Nc2ccc3ccccc3c2)cc1 | 5.06% (active) |
| O=C(O)c1ccc[n+](CC(=O)N2CCN(c3cc4c(cc3F)c(=O)c(C(=O)O)cn4C3CC3)CC2)c1 | 81.4% |
| Oc1ccccc1-c1nc2ccccn2c1NCCN1CCOCC1 | 109% |
| Cc1ccc(NC2=C(Cl)C(=O)c3nc(C)ccc3C2=O)c(C)c1 | -70.2% (active) |
| N=C(N)N1CCc2ccccc2C1 | 41% and 107% |
| Nc1nc(Nc2cccc(F)c2)nc2ccccc12 | 8.81% (active) |
| COc1ccc(NC(=O)CSc2nnc(-c3cc(-c4ccc(S(N)(=O)=O)cc4)nc4ccccc34)n2-c2ccccc2)cc1 | 86.4% |
| CCCCCC/C=C\CCCCCCCCOc1ccc(CCOP(=O)(O)OCC[N+](C)(C)C)cc1 | 85.5% |
| CCCCCC(=O)OCC(=O)O[C@@H]1C[C@]2(C(C)C)O[C@@]1(C)[C@@H]1CC[C@@H](C)[C@H]1[C@@H]2OC(=O)/C=C/c1ccccc1 | 70% |
| C[C@]12CC[C@H]3[C@@H](CCC4=CC(=O)CC[C@@]43C)[C@@H]1CC[C@@H]2c1csc(N)n1 | 28.4% |
| COCCn1cc(-c2nc(-c3cn(CCOC)c4ncccc34)cs2)c2ccccc21 | -17.4% (active) |
